Bioassay records (PubChem BioAssay)
Shown are actives, neighbours in structure and some others; about 12% of the full set was active somewhere.
HP1b chromo inh: HP1-beta chromodomain-methylated histone interaction inhibition | P83916 | AlphaScreen HP1-beta / biotin-H3K9me3 peptide binding | Potency, µM (series often up to 114 µM), actives largely listed as inhibitors | actives 0.56% (n = 390,000) | AID 540317; also: nearly all actives have a fitted effect of over 70% in size
Target sequence (P83916 whole entry, looked up): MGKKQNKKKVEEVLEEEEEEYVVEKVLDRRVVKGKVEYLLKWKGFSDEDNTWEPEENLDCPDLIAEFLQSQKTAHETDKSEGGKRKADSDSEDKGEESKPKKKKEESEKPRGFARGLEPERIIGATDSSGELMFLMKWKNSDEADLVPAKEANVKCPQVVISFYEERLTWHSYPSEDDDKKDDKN
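HP1-beta protein (50 nM final) preincubated 30 min at room temperature with biotinylated H3(1-18)K9me3 peptide (50 nM) in PBS pH 7.4, 0.01% Tween-20, then compound added for 30 min. AlphaScreen streptavidin donor/nickel chelate acceptor beads (10 ug/mL final), 30 min dark, luminescence read.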
JMJD2A Tudor: inhibitors of human JMJD2A Tudor domain; AlphaScreen JMJD2A-Tudor / H3K4me3 peptide binding; O75164; actives 4.4% (n = 390,000); Potency, µM (highest dose often 114 µM), most hits filed as inhibitors; also: nearly all actives have a fitted effect of over 50% in size
BAZ2B block: inhibitors of human BAZ2B bromodomain. actives 4.4% (n = 360,000). AlphaScreen BAZ2B-H3K14Ac peptide displacement. Potency, µM (highest dose often 114 µM), actives largely listed as inhibitors; also: nearly all actives have a fitted effect of over 60% in size
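Complex of BAZ2B and biotin-H3K14Ac (50 nM apiece) forms over 30 min at RT, then faces library compounds up to 110 uM for another 30 min; AlphaScreen beads added, 20 min dark incubation, luminescence read.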
G9a block: inhibitors of human histone lysine methyltransferase G9a | AID 504332 | Potency, µM (highest dose often 102 µM), hits mostly inhibitors | G9a H3K9 monomethylation, AlphaScreen, 2 h | Q96KQ7 | actives 8.8% (n = 350,000); also: nearly all actives have a fitted effect of over 75% in size
Target sequence (Q96KQ7 913-1193 limits assumed): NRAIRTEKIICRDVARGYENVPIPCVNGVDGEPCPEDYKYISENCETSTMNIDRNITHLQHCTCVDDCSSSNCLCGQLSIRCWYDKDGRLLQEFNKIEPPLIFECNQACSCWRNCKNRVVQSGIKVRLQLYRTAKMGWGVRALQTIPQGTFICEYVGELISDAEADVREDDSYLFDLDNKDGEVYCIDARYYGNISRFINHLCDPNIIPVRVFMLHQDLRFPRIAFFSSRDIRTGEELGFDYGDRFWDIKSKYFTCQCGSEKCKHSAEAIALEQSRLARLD
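Chemiluminescent proximity detection of H3K9 monomethylation, read after 10 min bead incubation in the dark. Reaction: 20 nM G9a, 500 nM biotin-H3K9 peptide, 20 uM SAM cofactor, 2 h, room temperature, following 15 min enzyme-compound preincubation.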
PLK1 PBD block: blocks phosphopeptide binding to human PLK1 polo-box domain; P53350; Plk1 PBD binding of FITC phosphopeptide, fluorescence polarization; Potency, µM, hits mostly inhibitors; actives 2.8% (n = 360,000); also: series mostly up to about 57 µM; nearly all actives have a fitted effect of over 65% in size
Sfp PPTase inh: Sfp phosphopantetheinyl transferase inhibition; Q9F4F7; actives 3.5% (n = 310,000); Potency, µM, actives largely listed as inhibitors; Biochemical Sfp PPTase activity, qHTS;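 also: the enzyme is Sfp with the accession as filed and its product quenches rhodamine fluorescence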
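Buffer: 50 mM Hepes-Na pH 7.6, 10 mM MgCl2, 0.01% Nonidet P-40, 0.01% BSA. Enzyme 15 nM, pre-exposed to compound 15 min; substrates then added and fluorescence change tracked over 30 min.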
Numbers stand for hits; [ ] = remark or other dose. Calls follow the shape of the dose curve; as a rule, active = well fitted curve in the direction sought with a large enough effect; inconclusive = small, poorly fitted or top-dose-only effect, or another doubt; inactive = no such curve, though single readings can be large; an effect the other way counts as inactive or inconclusive.

CCC1CCCCN1S(=O)(=O)c1ccc(C(=O)Nc2nnc(-c3ccccc3Cl)o2)cc1 (stereo unspecified) was read as HP1b chromo inh inactive, JMJD2A Tudor inactive, BAZ2B block inactive, G9a block inactive, PLK1 PBD block inconclusive and Sfp PPTase inh inactive.
Screening O=[N+]([O-])c1ccc(O)c(C=Nc2ccc3nc(-c4ccccc4)[nH]c3c2)c1 returned HP1b chromo inh inactive, JMJD2A Tudor inactive, BAZ2B block inactive, G9a block inactive, PLK1 PBD block inactive and Sfp PPTase inh inactive.
Screening CCN(CC)CCN(C(=O)C1=COCCO1)c1nc2cc3c(cc2s1)OCO3 returned HP1b chromo inh inactive, JMJD2A Tudor inactive, BAZ2B block inactive, G9a block inactive, PLK1 PBD block inactive and Sfp PPTase inh inactive.
`CC(C)n1cc(C(N)=S)c(=O)n(Cc2ccccc2)c1=O` gave HP1b chromo inh inactive, JMJD2A Tudor inactive, BAZ2B block inactive, G9a block 50.1µM, PLK1 PBD block inactive and Sfp PPTase inh inactive.
Screening NC(=S)N=Nc1ccc(O)cc1 returned HP1b chromo inh inconclusive, JMJD2A Tudor inactive and PLK1 PBD block 27µM.
Screening COc1ccc(CCNC(=O)c2ccc3c(c2)N(Cc2cccc(C)c2)C(=O)c2ccccc2S3(=O)=O)cc1OC returned HP1b chromo inh inactive, JMJD2A Tudor inactive, BAZ2B block inconclusive and G9a block inactive.
`COc1ccc(NC2CCCN(C(=O)c3cccc(N4CCNC4=O)c3)C2)cc1` (stereo unspecified) gave HP1b chromo inh inactive, JMJD2A Tudor inactive, BAZ2B block inactive, G9a block 39.8µM, PLK1 PBD block inactive and Sfp PPTase inh inactive.
Screening COc1ccc(C(=O)/C=C/c2cn(CC(O)CN3CCc4ccccc43)c3ccccc23)cc1OC (stereo unspecified) returned HP1b chromo inh inactive, JMJD2A Tudor 20µM, BAZ2B block 10µM and G9a block inconclusive.
`O=C(/C=C/c1ccccc1)CCN1CCCCC1` gave HP1b chromo inh inactive, JMJD2A Tudor inactive and PLK1 PBD block 6.7µM.
C#CCOCCOCCOCCNc1nc(N2CCN(C(=O)Cn3cc(CCCN=C(N)N)nn3)CC2)nc(N2CCN(C(=O)[C@H]([C@@H](C)CC)n3cc(CCCCN)nn3)CC2)n1 was read as HP1b chromo inh inactive, JMJD2A Tudor inactive, BAZ2B block inactive, G9a block inconclusive and PLK1 PBD block inactive.
Screening O=C(CN1C(=O)COc2ccccc21)NCCCN1CCc2ccccc2C1 returned HP1b chromo inh inactive, JMJD2A Tudor inconclusive, BAZ2B block inactive, G9a block inconclusive, PLK1 PBD block inactive and Sfp PPTase inh 20µM.
For CC1(C)Cc2c(ccc3ccccc23)C(=O)N1 the results were HP1b chromo inh inactive, JMJD2A Tudor inactive, BAZ2B block inactive, G9a block inactive[12.7 µM], PLK1 PBD block inactive and Sfp PPTase inh inactive.
COc1ccc(CCNC(=O)c2nc3ncccn3n2)cc1OC was read as HP1b chromo inh inactive, JMJD2A Tudor inactive[11.4 µM], BAZ2B block inactive, G9a block inactive, PLK1 PBD block 24µM and Sfp PPTase inh inactive.
Screening Cc1ccc(/C(O)=C2/C(=O)C(=O)N(c3ccccn3)C2c2ccc(F)cc2)cc1 (stereo unspecified) returned HP1b chromo inh inactive, JMJD2A Tudor inactive, BAZ2B block inactive, G9a block 40µM, PLK1 PBD block inactive and Sfp PPTase inh inconclusive.
`S=c1[nH]ncn1/N=C/c1cccc(Oc2ccccc2)c1` gave HP1b chromo inh inconclusive, JMJD2A Tudor 45µM, BAZ2B block inactive, G9a block inactive, PLK1 PBD block inactive and Sfp PPTase inh inactive.
For C#CCOCCOCCOCCNc1nc(N2CCOCC2)nc(N2CCN(C(=O)[C@H](Cc3cc4ccccc4[nH]3)n3cc([C@@H](N)Cc4ccc(O)cc4)nn3)CC2)n1 the results were HP1b chromo inh inactive, JMJD2A Tudor inconclusive, BAZ2B block inconclusive, G9a block inconclusive, PLK1 PBD block 27µM and Sfp PPTase inh inactive.
Screening COc1cc(NC(=O)c2ccccc2)c(OC)cc1NC(=O)Cc1cccs1 returned HP1b chromo inh 71µM, JMJD2A Tudor 56µM, BAZ2B block 32µM, PLK1 PBD block inactive and Sfp PPTase inh inactive.
`CCOCCn1c(SCc2ccc(F)cc2)nc2c1c(=O)[nH]c(=O)n2C` gave HP1b chromo inh inactive, JMJD2A Tudor inactive, BAZ2B block inactive, G9a block inconclusive, PLK1 PBD block inactive and Sfp PPTase inh inactive.
`CSc1nc(C)c(C(=O)Nc2ccccc2)c(-c2ccco2)c1C#N` gave HP1b chromo inh inactive, JMJD2A Tudor inactive, BAZ2B block inactive, G9a block inactive, PLK1 PBD block inactive and Sfp PPTase inh inactive.
For CC(=O)c1ccc(C(=O)Nc2ccc(N3CCOCC3)cc2)cc1 the results were HP1b chromo inh inactive, JMJD2A Tudor inactive, G9a block inactive, PLK1 PBD block inactive and Sfp PPTase inh inactive.
For Cn1c(=S)c2[nH]c(SCCN3CCCC3)nc2n(C)c1=O the results were HP1b chromo inh inactive, JMJD2A Tudor inconclusive, BAZ2B block inconclusive, G9a block inactive, PLK1 PBD block inactive and Sfp PPTase inh 40µM.
Screening COc1cc(/C=C2\CCc3c2nc2ccccc2c3C(=O)O)cc(OC)c1OC returned HP1b chromo inh inactive, JMJD2A Tudor 89µM, BAZ2B block 45µM, G9a block 14µM, PLK1 PBD block 17µM and Sfp PPTase inh inconclusive.
For Cc1ccccc1C(=O)Nc1sc2c(c1C(=O)N1CCC(C)CC1)CCC(C)C2 (stereo unspecified) the results were HP1b chromo inh inactive, JMJD2A Tudor inactive, BAZ2B block inactive and G9a block inconclusive.
`CCOc1ccc(NC(=O)Cn2c(=O)n(-c3ccccc3)c(=O)c3ccc(C(=O)NCc4ccc5c(c4)OCO5)cc32)cc1` gave HP1b chromo inh inactive, JMJD2A Tudor inactive and G9a block inactive.
For S=c1[nH]nc(-c2cccnc2)n1/N=C/c1ccco1 the results were HP1b chromo inh inactive, JMJD2A Tudor 25µM, BAZ2B block inconclusive, PLK1 PBD block inactive and Sfp PPTase inh 40µM.
CCOC(=O)c1ccc(NC(=O)C(CC)Sc2nc3ccncc3[nH]2)cc1 (stereo unspecified) was read as HP1b chromo inh inactive, JMJD2A Tudor inactive, BAZ2B block inactive and G9a block inactive.
`CC(C(=O)Nc1ccc(F)c(F)c1)N1CCN(C)CC1` (stereo unspecified) gave HP1b chromo inh 35.5µM, JMJD2A Tudor 3.16µM, BAZ2B block 22.4µM, G9a block inconclusive, PLK1 PBD block inactive and Sfp PPTase inh inconclusive.
For CCOC(=O)c1c(C)[nH]c(C)c1S(=O)(=O)N1CCN(C(=O)c2ccco2)CC1 the results were HP1b chromo inh inactive, JMJD2A Tudor inactive, BAZ2B block inactive, G9a block inactive, PLK1 PBD block inactive and Sfp PPTase inh inactive.
For CCOC(=O)C1OC1C(=O)NC(CC(C)C)C(=O)NCCC(C)C (stereo unspecified) the results were G9a block inactive and Sfp PPTase inh inactive.
